High-throughput results as filed in PubChem.
BRCA1 expr act: qHTS Assay to Identify Small Molecule Activators of BRCA1 Expression; MCF7-BRCA1-FFLuc reporter, luminescence, 48 h; response scale: scaled: vehicle 0%, 10 µM genistein 100%; Potency, µM (top dose mostly 46.1 µM), for inactives: top-dose activation, most hits filed as activators; 380,000 tested, 1.1% active; note: potency is the fitted concentration of half-maximal effect; nearly all actives have a fitted effect of over 80% in size
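MCF7-BRCA1-FFLuc, 2000 cells/well; 2 h attach, 37 °C/5% CO2; compound 48 h; luciferase substrate 15 min; luminescence end-point. Norm. to genistein 10 microM max activation and DMSO; concentration-response curves fitted.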
IL-2 act: qHTS of IL-2 Activators; IL-2 activation reporter assay, cell-based qHTS; stimulated with anti-CD3/CD4/CD28 beads; in transgenic mouse T cells; activation, % (series mostly up to about 46 µM); 360,000 tested, 0.065% active; AID 652025, 2013; in the data active = activation above about 50%; inconclusive = mostly about 30% to 49%; note: 0% is about no effect
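Screening format: compound pinned onto unstimulated transgenic mouse T cells, 60 min incubation, then anti-CD3/anti-CD4/anti-CD28 bead stimulation for 18 hours at 37 degrees C, followed by EGFP and DsRed detection.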
Integrin act MD: qHTS for Activators of Integrin-Mediated Alleviation for Muscular Dystrophy; alpha7betagal myoblasts, beta-gal FDG fluorescence, 48 h; Potency, µM (titrated, usually from 38.3 µM), for inactives: top-dose activation, most hits filed as activators; 350,000 tested, 0.064% active; AID 624291, 2012;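 note: potency is the fitted concentration of half-maximal effect; 100% = response of the positive control SU9516; nearly all actives have a fitted effect of over 60% in size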
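alpha7betagal+/- myoblasts (passage 13, 250/well) treated 48 h at 37C with compounds at 1:260 dilution of DMSO stock. Lysed, then beta-galactosidase activity read as FDG fluorescence (ex 480/em 540) after 30 min, with pre-read for autofluorescence.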
N370S GC mod: qHTS Assay for Inhibitors and Activators of N370S glucocerebrosidase as a Potential Chaperone Treatment of Gaucher Disease; Lysosomal acid glucosylceramidase (Homo sapiens), P04062; N370S GC spleen homogenate, 4MU-glucoside fluorescence; Potency, µM (titrated, usually from 59.4 µM), inactives show at the highest dose activity change, negative = inhibition, usual class: inhibitors; 330,000 tested, 0.092% active;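 note: potency is the fitted concentration of half-maximal effect; 0% = full enzyme activity and -100% = no enzyme basal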
BCR signal inh: qHTS Assay to Find Inhibitors of Chronic Active B-Cell Receptor Signaling | 340,000 tested, 0.05% active | ABC-DLBCL IkBa-CBG/CBR reporter, luminescence ratio, 4 h | AID 493014, 2011 | Potency, µM (highest dose often 46.1 µM), without a hit: at the top dose activity change, negative = inhibition, most hits filed as inhibitors; active = well fitted inhibition curve with a large enough effect in the signal ratio, with a control signal flat, not every such curve was filed as active; inconclusive = small, poorly fitted or top-dose-only effect, or effect the other way, or a change in a side signal; the % refers to the signal ratio;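 note: potency is the fitted concentration of half-maximal effect; plate controls were basal doxycycline-induced cells for no effect and cells given 10 µM MG132 for full effect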
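Compounds up to 46 uM were incubated four hours with TMD8 cells whose green CBG68 luciferase is fused to IkappaBalpha; red CBR luminescence normalised the signal, and concentration-effect curves were fitted to fusion, red and ratio data.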
Nrf2 activator: qHTS of Nrf2 Activators | AREc32 ARE-luciferase reporter (MCF7-derived line), luminescence, 24 h | Potency, µM (highest dose often 46.1 µM), inactives show top-dose activation, actives largely listed as activators | 410,000 tested, 0.31% active; note: potency is the fitted concentration of half-maximal effect; % of control where 0% means no effect; nearly all actives have a fitted effect of over 65% in size
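Luminescent ARE reporter assay in AREc32_Fluc cells: overnight plating at 37 deg C, 24 hr compound incubation, Steady-Glo added, 30 min RT before reading.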
Starred values were filed as active, the others as inactive; ? = inconclusive; . = no result given; ! = repeats disagree. Hits are enriched below; roughly 1.4% of the tested compounds scored in any of these assays. Unless noted, calls come from the whole dose curve; as a rule, active = well fitted curve in the direction sought with a large enough effect; inconclusive = small, poorly fitted or top-dose-only effect, or another doubt; inactive = no such curve, though single readings can be large; an effect the other way counts as inactive or inconclusive.

SMILES | BRCA1 expr act | IL-2 act | Integrin act MD | N370S GC mod | BCR signal inh | Nrf2 activator
Cn1c(SCC(=O)c2ccccc2)nnc1-c1ccccn1 | 11µM* | 0 | 2% | -3% | ? | 0%
CC1=Nc2ccccc2/C1=C(/C)c1c(C)[nH]c2ccccc12 | -1% | . | . | . | . | .
C/C(=N\NC(=O)c1ccc2c(c1)OCCO2)c1ccccc1 | ? | 1 | -4% | -6% | ? | -1%
C/C(CS(=O)(=O)c1ccccc1)=N\O | 6% | 0 | 1% | 18% | -1% | 0%
CSc1c(C#N)c(N)nc2sc(C(=O)c3ccccc3)c(N)c12 | 6% | 275* | 0% | -2% | 3% | ?
CCCOCCc1nnc(N)s1 | 0% | 1 | 11% | -2% | -6% | 0%
COc1ccccc1/C=C/c1cncc(/C=C/c2ccccc2OC)c1 | -59% | . | . | . | . | .
COc1ccc(C2CC(c3ccccc3)=NN2C(=O)COC(=O)c2nc3nc(C)cc(C)n3n2)cc1 (centres undefined) | 29% | -4 | 5% | 2% | 2% | 3%
COc1ccc(C(=O)NCc2ccncc2)cc1OC | -12% | 0 | 15% | -1% | -1% | 0%
O=C(Cc1ccc2ccccc2c1)NO | 0% | . | . | . | . | .
COc1cc(/C=C/C(=O)OCC(=O)NC(=O)C2COc3ccccc3O2)ccc1OC(F)F (centres undefined) | -3% | 0 | -18% | . | 1% | 1%
N#C/C(=C/c1ccc(OCc2ccc(C(=O)O)cc2)cc1)C(=O)Nc1ccccc1 | -2% | 0 | -13% | -24% | ? | 0%
O=[N+]([O-])c1ccc(C2CN=C(Nc3ccccc3)S2)cc1 (centres undefined) | 70% | 6 | 1% | -10% | ? | 4%
CSCc1ccc(C(=O)Nc2cccc(C)c2C)cc1 | 11µM* | -1 | -9% | -2% | ? | 4%
CN(C(=O)CSc1ncnc2sccc12)C1CCCCC1 | 4µM* | -3 | 6% | . | -5% | 18%
COc1ccc(C(=O)Nc2cc3c4c(c2)CC(=O)N4CCC3)cc1 | -8% | 2 | 1% | -3% | -6% | 3%
CCCC(=O)Nc1ccc(C(=O)Nc2cccc(OC)c2)cc1 | 42% | 1 | 16% | 7% | ? | 4%
COC(=O)CSc1nc2cc(C)ccc2cc1C#N | ? | 103* | 7% | 4% | 15% | 5%
c1ccc(COc2ccc(CNCc3cccnc3)cc2)cc1 | 10µM* | 3 | 0% | 1% | -2% | 6%
COC(=O)C[C@@H]1C=C[C@@H](NC(=O)CN(C)C)[C@@H](CO)O1 | . | 0 | . | . | . | .
Nc1c(N(Cc2ccccc2)C(=O)COc2ccc([N+](=O)[O-])cc2)c(=O)[nH]c(=O)n1Cc1ccccc1 | -33% | -1 | -8% | . | . | 0%
O=C(COC(=O)c1ccc(O)cc1)c1ccc2c(c1)OCCO2 | 10µM* | 0 | 13% | -2% | ? | 2%
CCCCCC(=O)Nc1ccc2ccccc2c1 | 2.8µM* | 1 | 30% | 8% | ? | 2%
COc1cccc(C(=O)Nc2cnn(C(C)C)c2)c1 | 3.5µM* | -1 | 0% | -5% | ? | 1%
Cc1ccc(OCC(=O)c2ccc3c(c2)CCCC3)cc1C | 4.5µM* | 0 | 0% | 3% | 1% | 2%
SMILES | BRCA1 expr act | IL-2 act | Integrin act MD | N370S GC mod | BCR signal inh | Nrf2 activator
O=C(c1ccco1)N1CCn2c1nc1ccccc12 | 7.1µM* | 1 | 31% | 1% | 5% | 15%
O=C(c1cc(COc2cccc(C(F)(F)F)c2)on1)N1C[C@H]2CC[C@H]1C2 | 13µM* | -5 | 0% | 1% | -6% | 4%
Cc1cc2c(cc1S(=O)(=O)Nc1cccc(C#N)c1)OCC(=O)N2 | . | . | . | . | . | -1%
Nc1ccc2oc(=O)c3ccccc3c2c1 | 11µM* | -1 | 13% | -1% | -7% | 6%
CCCC[C@H](NC(=O)[C@@H]1CCCN1C(=O)[C@H]1CCCN1C(=O)[C@H](Cc1ccccc1)NC(=O)[C@@H](Cc1c[nH]c2ccccc12)NC(=O)[C@H](C)NC(=O)[C@H](CCCN=C(N)N)NC(=O)OC(C)(C)C)C(N)=O | . | . | . | 2.8µM* | . | .
Cc1cccc(-n2ncc3c(NCc4cccnc4)ncnc32)c1 | 2.5µM* | -4 | -12% | 3% | 12% | 4%
Cc1ccc(C2(C)NC(=O)N(CC(=O)N(C)CC(=O)Nc3cccc4ccccc34)C2=O)cc1 (centres undefined) | -18% | 1 | -36% | 0% | 4% | -1%
CC(NC(=O)c1ccc(N(C)C)cc1)c1ccc(F)cc1 (centres undefined) | 29% | 0 | 0% | 13% | 0% | 0%
S=C(NCc1ccc(Cl)c(Cl)c1)NCc1ccco1 | 0% | -1 | 0% | 0% | 7% | 4%
COc1ccc(CC(=O)OCC(=O)Nc2ccc(C(=O)Nc3ccc(OC)cc3)cc2)cc1 | 11µM* | 0 | 11% | 15% | ? | 1%
Cc1cccc(NC(=O)c2ccc3nccnc3c2)n1 | 13µM* | 5 | 21% | 0% | ? | 0%
CC(Nc1cccc([N+](=O)[O-])c1)C(=O)Nc1ccc(S(=O)(=O)N2CCCC2)cc1 (centres undefined) | -31% | -4 | -5% | -12% | ? | 3%
CCn1c(C)nc2cc(C(=O)NNC(=S)Nc3ccc(Cl)cc3)ccc21 | -2% | 0 | 0% | 8% | -2% | 3%
N/C(=N\OC(=O)c1ccncc1)c1cccc([N+](=O)[O-])c1 | 7.9µM* | -3 | -4% | -16% | 4% | 15%
COC(=O)CN1C(=O)S/C(=C/c2ccc(N3CCCCC3)o2)C1=O | 10µM* | 26 | -69% | 2% | 3% | 6%
O=C(N/N=C/c1ccccc1C(F)(F)F)c1ccc2nc[nH]c2c1 | 7.1µM* | -2 | 15% | ? | ? | 3%
CC(=O)c1cccc(NC(=O)Nc2ccc3c(c2)OCO3)c1 | 11µM* | 1 | -3% | -6% | 5% | 0%
CC(/C=N/NC(=O)c1cnccn1)=C\c1ccco1 | 56% | -2 | 0% | -18% | ? | 8.9µM*
Cn1c(SCC#N)nnc1-c1ccc2c(c1)OCO2 | 0% | 0 | -15% | 3% | -10% | 0%
Nn1c(CSc2ccccn2)nc2ccccc2c1=O | 10µM* | 0 | -7% | 3% | 2% | 6%
O=c1c(Cl)c(Nc2cccc(Cl)c2)cnn1-c1nc2ccccc2s1 | 14µM* | -1 | 11% | -14% | ? | 25%
Cc1ccc2c(CC(=O)NCc3ccccc3)coc2c1C | . | . | . | . | . | 1%
Cc1occc1C(=O)N/N=C/C=C/c1ccc(N(C)C)cc1 | ? | 3 | -5% | -1% | ? | 0%
Cn1c(=O)n(Cc2ccccc2Cl)c(=O)c2c1nc1n2CCN1c1ccccc1 | . | . | . | . | . | 0%
CCOc1ccccc1CN1CCN(Cc2nc3c(s2)CCCC3)CC1CCO (centres undefined) | -18% | -4 | -15% | 8% | 3% | 0%
